ELG1 DNA repair – qHTS screen for small molecules that inhibit ELG1-dependent DNA repair in human embryonic kidney (HEK293T) cells expressing luciferase-tagged ELG1. Potency, µM (highest dose often 46.1 µM), without a hit: top-dose activity change, negative = inhibition, most hits filed as inhibitors. 330,000 compounds, 2.3% hits. AID 504467, 2011. HEK293T ELG1-luciferase reporter, luminescence, 16 h; DNA damage induced by 5-fluorouridine; also: % is scaled to controls: 0 for no effect and ±100 for the full control effect; nearly all actives have a fitted effect of over 55% in size
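Quantitative HTS, concentration-response format. 2,000 cells/well co-treated with 5-fluorouridine and compound, 16 hr in 5% CO2 at 37 °C; ONE-Glo luminescence read after 30 min.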
Rab9 promoter act – qHTS Assay for Rab9 Promoter Activators; Huh7 Rab9 promoter-luciferase reporter, luminescence, 24 h; Potency, µM (doses to about 9.22 µM), for the others: at the top dose activation, negative = inhibition, usual class: activators; 320,000 compounds, 2.8% hits; also: % of control where 0% means no effect; nearly all actives have a fitted effect of over 60% in size
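Rab9 promoter-driven luciferase in stably transfected Huh7 cells; 1500 cells/well rested 2 h, exposed to compound in DMSO for 24 h at 37 °C, 5% CO2. Luminescence read 10 min after adding luciferase reagent at ambient temperature.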
NPC1 promoter act – qHTS Assay for NPC1 Promoter Activators. Huh7 NPC1 promoter luciferase reporter, 24 h. Potency, µM (doses to about 9.22 µM), for inactives: top-dose activation, actives largely listed as activators. 320,000 compounds, 2.4% hits; also: % of control where 0% means no effect; nearly all actives have a fitted effect of over 60% in size
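Huh7 reporter cells (NPC1 promoter driving luciferase) are dosed with compound for 24 h at 37 °C, 5% CO2; luciferase detection reagent is then added and luminescence measured after 10 min at ambient temperature.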
SMN2 splice enh – qHTS Assay for Enhancers of SMN2 Splice Variant Expression; HEK293 SMN2-luciferase splicing reporter, luminescence, 30-36 h; Potency, µM (series often up to 46.1 µM), for inactives: at the top dose activity change, positive = activation, usual class: activators; 210,000 compounds, 2.8% hits; also: % of control where 0% means no effect; nearly all actives have a fitted effect of over 55% in size
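qHTS luciferase splicing reporter: luminescence rises when SMN2 exon 7 is included in transfected HEK293 cells. Compound exposure lasted 30-36 h at 37C, with 4.5 mM final sodium butyrate as control, followed by a ONE-Glo read.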
ELG1 genotox – qHTS screen for small molecules that induce genotoxicity in human embryonic kidney (HEK293T) cells expressing luciferase-tagged ELG1; HEK293T ELG1-luciferase reporter, luminescence, 16 h; 330,000 compounds, 1.3% hits; Potency, µM (top dose mostly 46 µM), for the others: at the highest dose activity change, positive = activation, usual class: activators; also: % of control where 0% means no effect; nearly all actives have a fitted effect of over 60% in size
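Step 1: seed 2,000 HEK293T ELG1-luciferase cells per well. Step 2: add compound or DMSO, incubate 16 hr at 37 °C. Step 3: ONE-Glo, 30 min at room temperature, read luminescence.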
FLuc counter – qHTS profiling assay for firefly luciferase inhibitor/activator using purifed enzyme and Km concentrations of substrates (counterscreen for miR-21 project); Luciferin 4-monooxygenase (Photinus pyralis), P08659; purified FLuc, Km substrates, luminescence inhibition; Potency, µM (highest dose often 57.5 µM), inactives show top-dose activity change, negative = inhibition, hits mostly inhibitors; 360,000 compounds, 6.9% hits;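 also: plate controls were vehicle for no effect and reference inhibitor for full effect; nearly all actives have a fitted effect of over 55% in size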
Target sequence (P08659 whole entry, looked up): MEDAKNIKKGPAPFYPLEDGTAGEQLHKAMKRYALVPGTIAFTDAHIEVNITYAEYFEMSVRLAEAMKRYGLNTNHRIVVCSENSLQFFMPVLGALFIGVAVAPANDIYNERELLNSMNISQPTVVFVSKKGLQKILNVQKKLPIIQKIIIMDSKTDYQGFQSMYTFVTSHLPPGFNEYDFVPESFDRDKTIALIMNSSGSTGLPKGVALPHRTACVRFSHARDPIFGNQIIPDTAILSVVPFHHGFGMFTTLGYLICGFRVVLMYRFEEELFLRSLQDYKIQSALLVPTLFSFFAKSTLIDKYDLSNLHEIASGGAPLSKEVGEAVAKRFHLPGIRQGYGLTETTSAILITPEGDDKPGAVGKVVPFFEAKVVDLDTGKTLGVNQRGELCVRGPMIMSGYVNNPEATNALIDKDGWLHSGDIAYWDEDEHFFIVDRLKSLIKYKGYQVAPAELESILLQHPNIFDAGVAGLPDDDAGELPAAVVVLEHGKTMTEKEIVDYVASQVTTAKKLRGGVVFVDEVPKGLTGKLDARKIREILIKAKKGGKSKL
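Purified P. pyralis luciferase, 10 nM final, with Km-level 10 uM D-luciferin and 10 uM ATP in 50 mM Tris acetate pH 7.5, 10 mM Mg acetate, 0.01% Tween-20, 0.05% BSA; 6-point qHTS titration about 60 µM downward; luminescence read.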
Starred values were filed as active, the others as inactive; ? = inconclusive; nt = not tested or not shown. Most compounds without a hit are left out; they make up all but 9.3% or so of the library. Calls follow the shape of the dose curve; as a rule, active = well fitted curve in the direction sought with a large enough effect; inconclusive = small, poorly fitted or top-dose-only effect, or another doubt; inactive = no such curve, though single readings can be large; an effect the other way counts as inactive or inconclusive. Potency is read from the fitted curve at half-maximal effect.

SMILES	ELG1 DNA repair	Rab9 promoter act	NPC1 promoter act	SMN2 splice enh	ELG1 genotox	FLuc counter
S=C(N/N=C/c1ccc(Cl)cc1)N1CCOCC1	?	29%	29%	29%	?	?
CCc1nnc(NC(=O)c2ccc(Cl)c(S(=O)(=O)N3CCc4ccccc43)c2)s1	23µM*	-2%	-1%	-46%	-6%	2%
Cc1cc2nn(-c3ccccc3)nc2cc1NC(=O)c1cccs1	?	2µM*	?	?	?	6µM*
Clc1ccc(-n2cccc2/C=N/n2cnnc2)cc1	-5%	-7%	-3%	-9%	2%	0%
CCn1c(SCC(=O)c2ccc(O)c(O)c2)nnc1-c1ccc(C)cc1	-7%	-10%	-16%	?	-4%	-12%
COCCNc1c(-c2ccc(OC)cc2)nc2ccc(Cl)cn12	-1%	?	18%	21%	1%	11µM*
COc1ccc(-c2csc(-c3cccnc3)n2)cc1C	?	2.8µM*	?	nt	?	7.6µM*
Cc1cc(C)c(C(=O)/C=C/C=C/c2ccccc2)c(=O)[nH]1	8%	16%	0%	3%	0%	?
C/C(=N/NC(=O)CCc1ccccc1)c1ccc2c(c1)OCO2	-1%	10%	-4%	nt	-1%	-11%
N#CCC(=O)Nc1ccc(C(=O)OCC(=O)c2ccc3c(c2)OCO3)cc1	?	4µM*	?	nt	12%	?
O=C(C1CCC(CNc2nc(=S)[nH]c3ccccc23)CC1)N1CCN(c2ccc(F)cc2)CC1 (stereo not given)	23µM*	-11%	-1%	nt	-9%	0%
Clc1ccc(OCc2nnc(-c3ccccc3Br)o2)cc1	?	13%	10%	2%	7%	?
CC(=O)NCCC1CCCCN1C(=O)c1cc(COc2cc(C)ccc2C)on1 (stereo not given)	?	2.2µM*	3.5µM*	nt	16µM*	17µM*
Cc1ccc(C(=O)OCC(=O)c2c[nH]c3ccccc23)cc1	?	?	?	9%	?	?
CNc1nc2c(Cl)cc(Cl)cc2s1	?	12%	-3%	nt	7%	-2%
O=C(COc1cccnc1[N+](=O)[O-])Nc1cc(Cl)ccc1Cl	?	nt	nt	nt	12%	nt
Nc1ccccc1C(=O)Nc1cccc2ccccc12	?	2.8µM*	3.2µM*	nt	?	19µM*
COc1cccc(Oc2nnnn2-c2ccccc2)c1	?	4µM*	?	nt	?	17µM*
O=C(CCN1C(=O)/C(=C/C=C/c2ccccc2)SC1=S)Nc1cccnc1	?	?	25%	?	?	1.1µM*
O=S(=O)(c1cc(Cl)ccc1Cl)N1CCCCC1	0%	7%	1%	-8%	-5%	-3%
CC(C)Oc1ccc(C(=O)Nc2ccc(NC(=O)c3ccco3)c(Cl)c2)cc1	-1%	?	?	-10%	2%	0.54µM*
CCOc1ccc(NC(=O)CN2CCCC2c2cccs2)cc1S(=O)(=O)N1CCCCC1 (stereo not given)	15µM*	-5%	1%	nt	-9%	nt
CN1CCN(c2ccccc2NC(=O)c2ccc([N+](=O)[O-])o2)CC1	9.2µM*	-28%	-41%	nt	-22%	1%
CNCc1ccccc1OCC(=O)Nc1ccccc1	?	23%	14%	18%	9%	?

Screening data: PubChem, National Center for Advancing Translational Sciences (NCATS)
